FLuc counter: counter-screen for miR-21 project: firefly luciferase inhibitors or activators. P08659. purified FLuc, Km substrates, luminescence inhibition. Potency, µM (series often up to 57.5 µM), most hits filed as inhibitors. 6.9% of 360,000 active; also: nearly all actives have a fitted effect of over 55% in size
Target sequence (P08659 whole entry, looked up): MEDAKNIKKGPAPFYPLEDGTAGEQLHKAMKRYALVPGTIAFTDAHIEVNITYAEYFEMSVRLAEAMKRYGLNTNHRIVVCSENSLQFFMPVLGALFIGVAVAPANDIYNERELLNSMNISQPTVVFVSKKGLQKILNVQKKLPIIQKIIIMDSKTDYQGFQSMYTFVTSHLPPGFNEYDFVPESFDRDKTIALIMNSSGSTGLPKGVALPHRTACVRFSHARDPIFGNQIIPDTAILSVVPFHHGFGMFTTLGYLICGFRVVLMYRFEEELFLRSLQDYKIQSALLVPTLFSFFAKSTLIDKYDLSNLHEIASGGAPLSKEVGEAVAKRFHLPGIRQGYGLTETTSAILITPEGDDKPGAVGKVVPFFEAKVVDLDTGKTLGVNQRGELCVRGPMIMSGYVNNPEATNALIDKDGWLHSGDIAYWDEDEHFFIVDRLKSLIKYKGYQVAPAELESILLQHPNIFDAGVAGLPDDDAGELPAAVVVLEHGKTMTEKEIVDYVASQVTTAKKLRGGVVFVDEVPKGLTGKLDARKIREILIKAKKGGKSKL
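Purified P. pyralis luciferase, 10 nM final, with Km-level 10 uM D-luciferin and 10 uM ATP in 50 mM Tris acetate pH 7.5, 10 mM Mg acetate, 0.01% Tween-20, 0.05% BSA; 6-point qHTS titration about 60 µM downward; luminescence read.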
NPC1 prom act: NPC1 promoter activation. Huh7 NPC1 promoter luciferase reporter, 24 h. Potency, µM (series often up to 9.22 µM), hits mostly activators. 2.4% of 320,000 active. AID 485313; also: nearly all actives have a fitted effect of over 60% in size
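Luminescence from an NPC1 promoter-driven luciferase reporter in stably transfected Huh7 cells was measured after 24 h compound treatment at 37 °C, followed by 10 min ambient incubation with luciferase detection reagent.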
SMN2 splice up: increases expression of the SMN2 splice variant; 2.8% of 210,000 active; AID 1458; HEK293 SMN2-luciferase splicing reporter, luminescence, 30-36 h; Potency, µM (doses to about 46.1 µM), hits mostly activators; also: nearly all actives have a fitted effect of over 55% in size
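qHTS luciferase splicing reporter: luminescence rises when SMN2 exon 7 is included in transfected HEK293 cells. Compound exposure lasted 30-36 h at 37C, with 4.5 mM final sodium butyrate as control, followed by a ONE-Glo read.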
ELG1 genotoxic: induces genotoxicity in HEK293T cells with luciferase-tagged ELG1 | HEK293T ELG1-luciferase reporter, luminescence, 16 h | Potency, µM (top dose mostly 46 µM), most hits filed as activators | 1.3% of 330,000 active | AID 504466; also: nearly all actives have a fitted effect of over 60% in size
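HEK293T cells expressing luciferase-tagged ELG1 were treated with compound or DMSO for 16 hr at 37°C. Luciferase activity was then read after 30 min with ONE-Glo at room temperature; rising signal flags genetic stress.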
Rab9 promoter act: activates the Rab9 promoter; Huh7 Rab9 promoter-luciferase reporter, luminescence, 24 h; Potency, µM (doses to about 9.22 µM), most hits filed as activators; 2.8% of 320,000 active; also: nearly all actives have a fitted effect of over 60% in size
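Cell-based reporter: Huh7 stable for Rab9 promoter-driven luciferase, plated in reduced-serum medium with 10% FBS at 1500 cells/well, compound-treated 24 h at 37 °C, luminescence read after 10 min reagent.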
KinaseGlo FLuc: blocks Kinase-Glo luciferase, a counter-screen artifact; Q27757; Kinase-Glo luciferase, ATP luminescence, 8 min; Potency, µM (doses to about 38.3 µM), hits mostly inhibitors; 0.28% of 200,000 active; AID 1379; also: nearly all actives have a fitted effect of over 60% in size
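Compound is pinned into ATP-containing buffer (10 uM ATP, imidazole pH 7.2, 7 mM MgCl2). Kinase-Glo luciferase reagent is then added. Light output is recorded following an 8-min room-temperature incubation.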
Each line names hits and unclear results; the compound was inactive in the other large screens. Hits are enriched below; roughly 7.5% of the tested compounds scored in any of these assays. Calls follow the shape of the dose curve; as a rule, active = well fitted curve in the direction sought with a large enough effect; inconclusive = small, poorly fitted or top-dose-only effect, or another doubt; inactive = no such curve, though single readings can be large; an effect the other way counts as inactive or inconclusive.

CN(C)c1ccc(N=Nc2ccccc2C(=O)OCC(=O)NC2CCCC2)cc1	FLuc counter 2.7µM (no result: SMN2 splice up, KinaseGlo FLuc)
CC(C)(C)c1ccc(S(=O)(=O)CCc2ccccn2)cc1	FLuc counter 17µM, NPC1 prom act inconclusive, ELG1 genotoxic 21µM, Rab9 promoter act inconclusive
CCc1ccc(NC(=O)C2CCCN(S(=O)(=O)c3ccc4c(c3)oc(=O)n4C)C2)cc1 (stereo unspecified)	none (no result: NPC1 prom act, ELG1 genotoxic, Rab9 promoter act, KinaseGlo FLuc)
O=[N+]([O-])c1ccc2oc(C3CCCCC3)nc2c1	FLuc counter 17µM, ELG1 genotoxic inconclusive, Rab9 promoter act inconclusive (no result: SMN2 splice up)
O=C(Nc1ccc2oc(-c3cccc4c(Br)cccc34)nc2c1)c1ccc(F)cc1	none (no result: NPC1 prom act, ELG1 genotoxic, Rab9 promoter act, KinaseGlo FLuc)
c1ccc2c(c1)CCN(c1nc3cc4c(cc3s1)OCO4)C2	FLuc counter 1.35µM, NPC1 prom act 1.58µM, SMN2 splice up 2.24µM, ELG1 genotoxic 0.461µM, Rab9 promoter act 1.26µM, KinaseGlo FLuc inconclusive
O=C(CSc1nnc(SCc2ccc(Cl)cc2)s1)N/N=C/c1ccccc1C(=O)O	FLuc counter 11µM (no result: SMN2 splice up, KinaseGlo FLuc)
CCC(=O)N1CCc2cc(CNC(=O)Cc3ccc(F)cc3)ccc21	none (no result: NPC1 prom act, SMN2 splice up, ELG1 genotoxic, Rab9 promoter act, KinaseGlo FLuc)
COc1ccc2oc(C(=O)OCC(=O)NC3CC3)c(C)c2c1	FLuc counter inconclusive (no result: SMN2 splice up, KinaseGlo FLuc)
CC(C)c1cnc2c(c1SCC(=O)NC(C)(C)C)c(=O)n(C)c(=O)n2C	none (no result: NPC1 prom act, SMN2 splice up, ELG1 genotoxic, Rab9 promoter act, KinaseGlo FLuc)
CCn1cc(/C=N/NC(=O)c2ccc3c(c2)OCO3)cn1	FLuc counter inconclusive
COc1ccc(-c2nc3cc(NC(=O)c4ccc(C)cc4)ccc3o2)cc1Cl	none (no result: NPC1 prom act, ELG1 genotoxic, Rab9 promoter act, KinaseGlo FLuc)
Cc1cc(C)nc(SCC(=O)NC2CCCCC2C)n1 (stereo unspecified)	none (no result: SMN2 splice up, KinaseGlo FLuc)
Cn1cc(Br)c(C(=O)N/N=C/c2cccc(OC3CSC3)c2)n1	FLuc counter 19µM
O=C(COc1ccc(Cl)cc1Br)Nc1ccncc1	FLuc counter 9.53µM, NPC1 prom act inconclusive, ELG1 genotoxic inconclusive (no result: SMN2 splice up, KinaseGlo FLuc)
Cc1cc(/C=N/n2cnnc2)c(C)n1-c1ccccc1	FLuc counter inconclusive
CCc1ccc(-n2nnc(-c3nc(-c4ccc(C)cc4)no3)c2N)cc1	none (no result: NPC1 prom act, SMN2 splice up, ELG1 genotoxic, Rab9 promoter act, KinaseGlo FLuc)
COc1ccccc1C(=O)COC(=O)/C=C/c1ccccc1	FLuc counter 13µM (no result: SMN2 splice up, KinaseGlo FLuc)
Nc1ccc(C(=O)N/N=C/c2cccc(Oc3ccccc3)c2)cc1	FLuc counter 12µM (no result: SMN2 splice up, KinaseGlo FLuc)
COc1cc(-c2nc(-c3ccc(Br)o3)no2)cc(OC)c1OC	none
COc1cc(NC(=O)C(CC(C)C)N2Cc3ccccc3C2=O)cc(OC)c1 (stereo unspecified)	none (no result: NPC1 prom act, SMN2 splice up, ELG1 genotoxic, Rab9 promoter act, KinaseGlo FLuc)
CCN(C(=O)Cn1ncc2c(=O)oc3ccc(C)cc3c21)c1cc(OC)ccc1OC	none (no result: NPC1 prom act, ELG1 genotoxic, Rab9 promoter act, KinaseGlo FLuc)
Cc1ccc2nc(-c3cc(N)cc(N)c3)oc2c1	FLuc counter 0.38µM, NPC1 prom act inconclusive, SMN2 splice up inconclusive, Rab9 promoter act inconclusive, KinaseGlo FLuc inconclusive
Cc1cc2c([nH]c3ccccc32)c2c1OC(C)(C)C=C2	FLuc counter 11µM, NPC1 prom act 3.2µM, ELG1 genotoxic inconclusive, Rab9 promoter act 3.2µM (no result: SMN2 splice up, KinaseGlo FLuc)
Cc1occc1C(=O)Nc1cc(C(F)(F)F)ccc1Cl	SMN2 splice up 25.1µM
NC1=NS(=O)(=O)NC1c1ccc(F)cc1 (stereo unspecified)	none
COc1ccc(C2CC(c3cccs3)=NN2S(C)(=O)=O)cc1 (stereo unspecified)	FLuc counter inconclusive, NPC1 prom act inconclusive, Rab9 promoter act inconclusive (no result: SMN2 splice up, KinaseGlo FLuc)
COc1cc(/C=C2/C(=O)ON=C2c2ccccc2)ccc1O	FLuc counter 19µM
CC1(C)Oc2ccc3ccc(=O)oc3c2-c2cn[nH]c21	SMN2 splice up 14µM, ELG1 genotoxic inconclusive
Cc1ccc(S(=O)(=O)N(CC(=O)NCc2ccc(F)cc2)C(=O)N2CCN(C)CC2)cc1	none (no result: SMN2 splice up, KinaseGlo FLuc)
CC(C)(C)C(=O)Cn1c(=O)n(-c2ccccc2)c(=O)c2c3c(sc21)CCC3	none (no result: NPC1 prom act, ELG1 genotoxic, Rab9 promoter act, KinaseGlo FLuc)
O=C(CSc1nnc(-c2ccc(O)cc2)o1)N1CCOCC1	FLuc counter inconclusive, Rab9 promoter act inconclusive
Clc1ccc2nc(CSc3nc4ccccc4o3)cn2c1	FLuc counter 1.9µM, NPC1 prom act 0.89µM, SMN2 splice up 18µM, ELG1 genotoxic 2.6µM, Rab9 promoter act 1µM
COc1ccc(N(C(=O)/C=C\C(=O)Nc2ccc(C)cc2)C(C(=O)NCc2ccco2)c2ccc(C)cc2)cc1 (stereo unspecified)	none (no result: NPC1 prom act, SMN2 splice up, ELG1 genotoxic, Rab9 promoter act, KinaseGlo FLuc)
COc1ccccc1C(=O)COC(=O)c1ccccc1O	FLuc counter 21µM
CCC(=O)c1ccc(OCc2ccc(C(=O)OC)cc2)c(OC)c1	SMN2 splice up inconclusive
